# ChEMBL document CHEMBL3988442, “University of Dundee, Small-Polar-MMV Screening Library” (2021)
# Screen size: about 66,000 compounds; about 960 (1.5%) showed an effect of 50% or more. Only a selection was taken, and strong results are over-represented in it overall.
# Test system: Trypanosoma brucei
# Test: Trypanosoma brucei 72 hour study
# Type: functional, organism-based
# Set-up: scale not given: in the data most compounds retested in dose-response had high values
compound,measurement,setting,value
Cc1cc(N(C)C)cc(C2CCN(S(=O)(=O)c3cccnc3)C2)n1 (configuration not stated),Percent Effect,"30.3 µM, […]",-0.05808%
COc1ccnc(NC(=O)c2cscc2C)c1,Percent Effect,"30 µM, 30.03 µM",88.82%
O=C(O)C(F)(F)F.O=C(O)C(F)(F)F.c1cc(CN2CC[C@@H]3[C@@H](CO[C@H]3CN3CCOCC3)C2)cs1,Percent Effect,"30.3 µM, […]",-46.86%
Cl.OC1(c2ccc(F)cc2)CCN(Cc2ccccc2N2CCCC2)CC1,Percent Effect,"30.3 µM, […]",-34.29%
Cc1ccc(-c2nc(CNS(=O)(=O)N(C)C)[nH]c2-c2ccccn2)cc1,Percent Effect,"30 µM, 30.03 µM",-19.21%
CC1=N[C@@]2(CC[C@@H]3CN(Cc4ccccc4C)C[C@@H]32)C(=O)N1CC1CC1.O=C(O)C(F)(F)F,Percent Effect,"30.3 µM, […]",-63.56%
Cc1ccc(C)c(CSc2nnc(C(N)C(C)C)o2)c1.Cl (configuration not stated),Percent Effect,"30 µM, 30.03 µM",-51.12%
COc1ccccc1CC1CCCN(CCC(N)=O)C1 (configuration not stated),Percent Effect,"30.3 µM, […]",100.1%
CCN1CCN2CCCN(S(=O)(=O)c3ccc(S(C)(=O)=O)cc3)C2C1=O (configuration not stated),Percent Effect,"30.3 µM, […]",30.28%
O=C(NCC1CCOCC1)[C@H]1C[C@@H]2CCN(c3nncs3)C[C@@H]2O1.O=C(O)C(F)(F)F,Percent Effect,"30.3 µM, […]",-23.29%
CCOCCCNCc1cc2c(C)cc(C)cc2n2c(=O)n(C)nc12,Percent Effect,"30.3 µM, […]",2.995%
Cc1cc2nc(C(C)C)cc(NCCNc3ncccc3C)n2n1,Percent Effect,"30 µM, 30.03 µM",-45.75%
Cc1ccc(CN2CCC3(CC2)CN(C(=O)c2cnccn2)CCO3)o1.O=C(O)C(F)(F)F,Percent Effect,"30.3 µM, […]",-12.58%
CC[C@H](C)[C@H](N)C(=O)N1CC(=O)c2sc(NC3CCCCC3)nc2C1,Percent Effect,"30.3 µM, […]",89.66%
O=C(NCc1cnn(-c2ccc(F)cc2F)c1)C1CCCO1 (configuration not stated),Percent Effect,"30 µM, 30.03 µM",6.462%
CNC(=O)N1CCC2(CC1)c1ncc(C)n1CCN2C.O=C(O)C(F)(F)F.O=C(O)C(F)(F)F,Percent Effect,"30.3 µM, […]",11.26%
CN(C[C@@H]1CCC[C@@H]2CN(c3ncccn3)C[C@@H]21)C1CC1.O=C(O)C(F)(F)F,Percent Effect,"30.3 µM, […]",-3.838%
CN1C(=O)CC(c2cnn(C)c2)C12CCN(CC1CCOCC1)CC2.O=C(O)C(F)(F)F (configuration not stated),Percent Effect,"30.3 µM, […]",-2.852%
Cc1noc(C)c1CN1CCn2cc(CN3CCCC3)nc2C1.O=C(O)C(F)(F)F.O=C(O)C(F)(F)F,Percent Effect,"30.3 µM, […]",0.2362%
Cc1ccc(CN2CCc3ncnc(-c4ccncc4)c3CC2)o1.O=C(O)C(F)(F)F.O=C(O)C(F)(F)F,Percent Effect,"30.3 µM, […]",-37.96%
Nc1ncncc1-c1noc([C@@H]2CCCN2CCCc2ccccc2)n1,Percent Effect,"30.3 µM, […]",101.5%
Nc1ncncc1-c1noc([C@@H]2CCCN2CC2CC2)n1,Percent Effect,"30.3 µM, […]",-4.914%
Nc1ncncc1-c1noc([C@@H]2CCCN2Cc2cccnc2)n1,Percent Effect,"30.3 µM, […]",-3.258%
O=C(O)C(F)(F)F.O=C(O)C(F)(F)F.c1cncc(-c2nnn3c2COCC(CNC2CCOCC2)C3)c1 (configuration not stated),Percent Effect,"30 µM, 30.03 µM",-0.7004%
COc1cccc([C@H]2CN(C(C)=O)[C@@H]3CCN(Cc4ccsc4)C[C@H]23)c1.Cl,Percent Effect,"30.3 µM, […]",96.3%
COc1cccc(CN2CC[C@H]3[C@@H](C2)[C@H](c2ccsc2)CN3C(C)=O)c1,Percent Effect,"30.3 µM, […]",-3.85%
CC(=O)N1C[C@@H](c2ccsc2)[C@@H]2CN(Cc3ccccc3)CC[C@@H]21,Percent Effect,"30 µM, 30.03 µM",3.298%
Cc1nnsc1C(=O)N1C[C@H]2CC[C@@H]1CN(c1cnccn1)C2,Percent Effect,"30 µM, 30.03 µM",0.47%
Cc1cnc2c(c1NCc1cccnc1)c(=O)n(C)c(=O)n2C,Percent Effect,"30 µM, 30.03 µM",-45.54%
CCc1noc(CN2CCN(C(=O)C3CC3)CC2)n1,Percent Effect,10 µM,-20.32%
CCS(=O)(=O)NCc1nc(C)cc(N2CCOCC2)n1,Percent Effect,"30 µM, 30.03 µM",-12.8%
CCCS(=O)(=O)NCc1nc(C)cc(N2CCCC2)n1,Percent Effect,"30 µM, 30.03 µM",60.24%
Cc1cc(N2CCCC2)nc(CNS(=O)(=O)Cc2ccccc2)n1,Percent Effect,"30 µM, 30.03 µM",99.66%
O=S(=O)(Cc1ccccc1)NCc1nnc2n1CCC2,Percent Effect,"30 µM, 30.03 µM",-38.65%
CCS(=O)(=O)NCc1nc(C)cc(N2CCCCC2)n1,Percent Effect,"30 µM, 30.03 µM",-14.09%
CCS(=O)(=O)NCc1nc(C)cc(N2CCCC2)n1,Percent Effect,"30 µM, 30.03 µM",4.691%
O=C1[C@H]2CC[C@H](CN(Cc3nnc(C4CC4)o3)C2)N1Cc1cscn1,Percent Effect,"30 µM, 30.03 µM",-30.68%
CCN1CCOCC12CCN(C(=O)C1CCC1)CC2.O=C(O)C(F)(F)F,Percent Effect,"30.3 µM, […]",-58.96%
Cc1ccc(F)cc1NS(=O)(=O)c1cc2c(c(C(=O)O)c1)OCCO2,Percent Effect,"30.3 µM, […]",-13.96%
O=C(O)C(F)(F)F.O=C(c1ccco1)N1C[C@H]2CCCN(Cc3nccs3)[C@H]2C1,Percent Effect,"30 µM, 30.03 µM",20.08%
CN1CCC(c2cccc(Cc3ccccc3)n2)CC1,Percent Effect,"30.3 µM, […]",2.73%
COCC(=O)N1CCCC1c1cccc(Cc2ccccc2F)n1 (configuration not stated),Percent Effect,"30.3 µM, […]",-5.491%
CN(C)C(=O)CN1CCC(c2cccc(Cc3ccc(F)cc3)n2)CC1,Percent Effect,"30.3 µM, […]",-2.775%
CN1CCCC1c1cccc(Cc2ccc(F)cc2)n1 (configuration not stated),Percent Effect,"30.3 µM, […]",99.38%
CN1CCC(c2cccc(Cc3ccc(F)cc3)n2)CC1,Percent Effect,"30.3 µM, […]",22.86%
CC(=O)N1CCCC1c1cccc(Cc2ccccc2F)n1 (configuration not stated),Percent Effect,"30.3 µM, […]",99.36%
CN(C)C(=O)CN1CCCC1c1cccc(Cc2ccccc2F)n1 (configuration not stated),Percent Effect,"30.3 µM, […]",100.6%
CC(=O)N1CCCC1c1cccc(Cc2ccc(F)cc2)n1 (configuration not stated),Percent Effect,"30 µM, 30.03 µM",14.65%
CC(=O)N1CCCC1c1cccc(NCc2ccccc2F)n1 (configuration not stated),Percent Effect,"30.3 µM, […]",-16.97%
CN1CCC(c2cccc(Cc3ccc(C(F)(F)F)cc3)n2)CC1,Percent Effect,"30.3 µM, […]",100.8%
CN(C)C(=O)CCc1cncc(C2CCCN2Cc2ccccn2)n1 (configuration not stated),Percent Effect,"30.3 µM, […]",-6.842%
CC(=O)N1CCCC1c1cccc(Cc2ccccc2Cl)n1 (configuration not stated),Percent Effect,"30.3 µM, […]",2.284%
